# In PubChem BioAssay (Tox21):
# Where “and” joins values, the source holds several entries; their conditions need not be identical. Equal entries are not always repeated. Results filed as inconclusive are left out. Where a call stands in place of a potency, no number is given. A structure can be active in one record and inactive in another. Calls of active or inactive are those of the source. Unless noted, calls follow the shape of the dose curve; as a rule, active = well fitted curve in the direction sought with a large enough effect in the repeat runs; inconclusive = weak or mixed curves; inactive = no such curve, though single readings can be large; an effect the other way counts as inactive or inconclusive.
# Tests used:
# [1] = qHTS assay for small molecules that induce genotoxicity in human embryonic kidney cells expressing luciferase-tagged ATAD5 (AID 651632); also: nearly all actives have a fitted effect of over 15% in size
# Outline: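 Quantitative HTS in HEK293T expressing luciferase-tagged ATAD5, whose levels rise upon DNA damage. Exposure ran 16 hr at 37C and 5% CO2, with luminescence read 30 min after Amplite addition at room temperature.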
# [2] = qHTS assay for small molecule agonists of the p53 signaling pathway - cell viability (AID 651633; calls by dose curve; also: nearly all actives have a fitted effect of over 30% in size; also: potency is read from the fitted curve at half-maximal effect)
# Outline: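 p53RE-bla cells were treated with compound for 16 hours at 37 C. Cytotoxicity was then measured as CellTiter-Glo luminescence after 30 min at room temperature.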
# [3] = qHTS assay for small molecules that induce genotoxicity in human embryonic kidney cells expressing luciferase-tagged ATAD5 - cell viability (AID 651634; calls by dose curve; also: nearly all actives have a fitted effect of over 25% in size; also: potency is read from the fitted curve at half-maximal effect)
# Outline: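 After 15.5 hr incubation with compound at 37C, 5% CO2, HEK293T ATAD5-luciferase cells received CellTiter-Fluor reagent; fluorescence intensity was quantified following 30 min at 37C.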
# [4] = qHTS assay for small molecule disruptors of the mitochondrial membrane potential - cell viability (AID 720634; calls by dose curve; also: nearly all actives have a fitted effect of over 20% in size; also: potency is read from the fitted curve at half-maximal effect)
# Outline: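 ATP-based luminescent viability readout (CellTiter-Glo, 30 min, room temperature) in HepG2 cells multiplexed with the m-MPI membrane potential dye; compound exposure lasted 1 hr at 37 C.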
# [5] = qHTS assay to test for compound auto fluorescence at 590 nm (red) in HepG2 cells (AID 720674)
# Outline: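 Fluorescence at 590 nm emission following 540 nm excitation was recorded from HepG2 wells one hour after compound transfer, with DMSO-only wells as vehicle and Rose Bengal sodium equivalency as the scale.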
# [6] = qHTS assay to test for compound auto fluorescence at 535 nm (green) in HepG2 cells (AID 720675)
# [7] = qHTS assay to test for compound auto fluorescence at 460 nm (blue) in HEK293 cells (AID 720678)
# Outline: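 HEK293, 2,000 cells/well, 10% dialyzed FBS; attach 4-5 hr 37C; pin compound or DMSO; o/n 37C/5% CO2; fluorescence 405/460 nm; triamterene-equivalent units.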
# [8] = qHTS assay to test for compound auto fluorescence at 590 nm (red) in HEK293 cells (AID 720679)
# Outline: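 Intensity at 540nm excitation and 590nm emission is reported as Rose Bengal sodium-equivalent autofluorescence. Measurements followed overnight exposure (37C, 5% CO2) of HEK293 cells, 2,000 per well, to 23 nL compound.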
# [9] = qHTS assay to test for compound auto fluorescence at 535 nm (green) in HEK293 cells (AID 720680)
# [10] = qHTS assay to test for compound auto fluorescence at 460 nm (blue) in HEK293 cell free culture (AID 720681)
# Outline: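 Compounds were added to cell-free DMEM with 10% FBS and fluorescence read directly. The blue channel used 405 nm excitation and 460 nm emission, with triamterene as the reference fluorophore.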
# [11] = qHTS assay to test for compound auto fluorescence at 535 nm (green) in HEK293 cell free culture (AID 720682)
# Outline: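 Green-channel intensity (Ex/Em 485/535 nm) was recorded from compound-treated wells containing only DMEM with 10% FBS. Fluorescein provided the equivalency standard.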
# [12] = qHTS assay to test for compound auto fluorescence at 590 nm (red) in HEK293 cell free culture (AID 720683)
# Outline: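 Cell-free wells of DMEM with 10% FBS received compound, and intrinsic fluorescence was read at excitation/emission 540/590 nm. Values expressed as equivalence to Rose Bengal sodium.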
# [13] = qHTS assay to test for compound auto fluorescence at 590 nm (red) in HepG2 cell free culture (AID 720684)
# Outline: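 Rose Bengal sodium served as the reference for red signal. Test compounds were dispensed into serum-containing MEM (10% FBS) without cells, and plates were read at 540/590 nm.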
# [14] = qHTS assay to test for compound auto fluorescence at 460 nm (blue) in HepG2 cell free culture (AID 720685)
# Outline: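 Cell-free plates of MEM plus 10% FBS received 23 nL compound or DMSO vehicle; blue-channel (405/460 nm) intensity scored against triamterene as reference fluorophore.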
# [15] = qHTS assay to test for compound auto fluorescence at 535 nm (green) in HepG2 cell free culture (AID 720686)
# [16] = qHTS assay to test for compound auto fluorescence at 460 nm (blue) in HepG2 cells (AID 720687)
# Outline: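 HepG2 cells in MEM with 10% FBS, attached overnight at 37 C, were exposed to compound or DMSO for 1 hr at 37 C, 5% CO2. Blue fluorescence was read at 405/460 nm, with triamterene as reference fluorophore.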
# [17] = target: Glucocorticoid receptor (Homo sapiens) (UniProt P04150); assay: qHTS assay to identify small molecule agonists of the glucocorticoid receptor (GR) signaling pathway (AID 720691; active = well fitted activation curve with a large enough effect in the signal ratio in the repeat runs, not every such curve was filed as active; the % refers to the signal ratio)
# Outline: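 Cells: GR-bla HeLa, endogenous GR with stably integrated GRE-beta-lactamase reporter. Treatment 18 h, 37 C, compounds delivered in DMSO. Detection via LiveBLAzer B/G FRET substrate, 2 h RT, fluorescence intensity.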
# [18] = qHTS assay for small molecule disruptors of the mitochondrial membrane potential (AID 720635); also: potency is read from the fitted curve at half-maximal effect
# Outline: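 HepG2 cells exposed to compound 1 hr at 37C, then Mito-MPS dye 30 min. Ratio read of aggregate (540/590 nm) versus monomer (490/535 nm) fluorescence.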
# [19] = target: Glucocorticoid receptor (Homo sapiens) (UniProt P04150); assay: qHTS assay to identify small molecule antagonists of the glucocorticoid receptor (GR) signaling pathway (AID 720692; active = well fitted inhibition curve with a large enough effect in the signal ratio in the repeat runs, not every such curve was filed as active; the % refers to the signal ratio)
# Outline: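 Quantitative HTS in antagonist format: HeLa cells expressing endogenous GR and a stably integrated GRE-bla reporter, stimulated with 5 nM dexamethasone (final) alongside test compounds for 18 h.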
# Chain of Glucocorticoid receptor (Homo sapiens) (P04150 whole entry, looked up): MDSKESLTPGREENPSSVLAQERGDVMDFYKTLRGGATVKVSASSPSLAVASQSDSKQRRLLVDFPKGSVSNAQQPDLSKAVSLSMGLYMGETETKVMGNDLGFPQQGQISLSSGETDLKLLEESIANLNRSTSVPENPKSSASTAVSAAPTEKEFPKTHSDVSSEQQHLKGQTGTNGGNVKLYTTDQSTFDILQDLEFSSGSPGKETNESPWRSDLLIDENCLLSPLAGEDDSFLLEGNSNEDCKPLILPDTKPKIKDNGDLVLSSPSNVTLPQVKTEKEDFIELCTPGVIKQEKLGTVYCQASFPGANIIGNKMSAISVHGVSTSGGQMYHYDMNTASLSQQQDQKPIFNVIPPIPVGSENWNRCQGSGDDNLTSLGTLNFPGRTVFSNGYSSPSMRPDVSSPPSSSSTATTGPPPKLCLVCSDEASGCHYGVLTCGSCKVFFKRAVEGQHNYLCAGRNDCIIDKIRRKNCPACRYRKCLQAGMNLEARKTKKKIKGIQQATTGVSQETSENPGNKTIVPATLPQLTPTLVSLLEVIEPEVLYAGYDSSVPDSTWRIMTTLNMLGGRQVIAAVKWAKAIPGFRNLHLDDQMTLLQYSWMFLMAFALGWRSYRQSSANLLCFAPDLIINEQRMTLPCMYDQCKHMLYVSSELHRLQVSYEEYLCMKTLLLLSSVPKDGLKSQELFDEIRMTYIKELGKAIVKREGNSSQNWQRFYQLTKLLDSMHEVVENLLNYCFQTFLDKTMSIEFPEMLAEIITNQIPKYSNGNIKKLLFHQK
Compound,Potency [1],Potency [2],Potency [3],Potency [4],outcome [5],outcome [6],outcome [7],outcome [8],outcome [9],outcome [10],outcome [11],outcome [12],outcome [13],outcome [14],outcome [15],outcome [16],Potency [17],Potency [18],Potency [19]
CON(C)C(=O)Nc1ccc(Cl)cc1,inactive,inactive,inactive,inactive,inactive,inactive,inactive,inactive,inactive,inactive,inactive,inactive,inactive,inactive,inactive,inactive,inactive,–,–
Clc1ccccc1,inactive,inactive,inactive,inactive,inactive,inactive,inactive,inactive,inactive,inactive,inactive,inactive,inactive,inactive,inactive,inactive,inactive,inactive,inactive
CCC1(C2=NCCN2)Cc2ccccc2O1 (stereo not drawn),inactive,inactive,inactive,inactive,inactive,inactive,inactive,inactive,inactive,inactive,inactive,inactive,inactive,inactive,inactive,inactive,–,inactive,–
CC(C)(C)c1ccc(CCOc2ncnc3ccccc23)cc1,inactive,inactive,inactive,inactive,inactive,inactive,inactive,inactive,inactive,inactive,inactive,inactive,inactive,inactive,inactive,inactive,–,inactive,–
CC[N+]1(CCOC(=O)C(O)(c2ccccc2)c2ccccc2)CCCCC1,inactive,inactive,inactive,inactive,inactive,inactive,inactive,inactive,inactive,inactive,inactive,inactive,inactive,–,inactive,inactive,inactive,inactive,–
CCOP(=O)(SC(C)CC)N1CCSC1=O (stereo not drawn),inactive,inactive,inactive,inactive,inactive,inactive,inactive,inactive,inactive,inactive,inactive,inactive,inactive,inactive,inactive,inactive,–,inactive,–
COc1ccc(C(=O)c2c(C)n(CCN3CCOCC3)c3ccccc23)cc1,inactive,inactive,inactive,inactive,inactive,inactive,inactive,inactive,inactive,inactive,inactive,inactive,inactive,inactive,inactive,inactive,inactive,–,–
CN(C1CCCCC1)C1CCCCC1,inactive,inactive,inactive,inactive,inactive,inactive,inactive,inactive,inactive,inactive,inactive,inactive,inactive,inactive,inactive,inactive,inactive,inactive,inactive
CC(=O)OC(c1ccccc1)C(Cl)(Cl)Cl (stereo not drawn),inactive,inactive,inactive,inactive,inactive,inactive,inactive,inactive,inactive,inactive,inactive,inactive,inactive,inactive,inactive,inactive,inactive,54.5 µM (active),–
C=CC(=O)OCC,inactive,inactive,inactive,inactive,inactive,inactive,inactive,inactive,inactive,inactive,inactive,inactive,inactive,inactive,inactive,inactive,inactive,–,inactive
Cc1nc(N(C)C)nc(OC(=O)N(C)C)c1C,inactive,inactive,inactive,inactive,inactive,inactive,inactive,inactive,inactive,inactive,inactive,inactive,inactive,inactive,inactive,inactive,inactive,inactive,inactive
FC(Cl)(Cl)C(F)(Cl)Cl,inactive,inactive,inactive,inactive,inactive,inactive,inactive,inactive,inactive,inactive,inactive,inactive,inactive,inactive,inactive,inactive,–,inactive,–
CCCCCCCCCCCC[N+](C)(C)CCOc1ccccc1,inactive,29.8 µM (active) and 21.7 µM (active),29.8 µM (active) and 61.1 µM (active),inactive and 68.6 µM (active),inactive,inactive,inactive,inactive,inactive,inactive,inactive,inactive,inactive,inactive,inactive,inactive,–,26.6 µM (active) and 30.6 µM (active),–
O=C(N[C@H]1CN2CCC1CC2)c1ccc2c(c1)OCCO2,inactive,inactive,inactive,inactive,inactive,inactive,inactive,inactive,inactive,inactive,inactive,inactive,inactive,inactive,inactive,inactive,inactive,inactive,inactive
COCc1cnc(C2=NC(C)(C(C)C)C(=O)N2)c(C(=O)O)c1 (stereo not drawn),inactive,inactive,inactive,inactive,inactive,inactive,inactive,inactive,inactive,inactive,inactive,inactive,inactive,inactive,inactive,inactive,inactive,–,inactive
Cc1ccc(N)c(C)c1,inactive,inactive,inactive,inactive,inactive,inactive,inactive,inactive,inactive,inactive,inactive,inactive,inactive,inactive,inactive,inactive,inactive,inactive,–
CCOC(=O)NC(O)C(Cl)(Cl)Cl (stereo not drawn),inactive,inactive,inactive,inactive,inactive,inactive,inactive,inactive,inactive,inactive,inactive,inactive,inactive,inactive,inactive,inactive,–,inactive,–
C[N+]1(CCC(C(N)=O)(c2ccccc2)c2ccccc2)CCCCC1,inactive,inactive,inactive,inactive,inactive,inactive,inactive,inactive,inactive,inactive,inactive,inactive,inactive,inactive,inactive,inactive,inactive,inactive,inactive
O=C(NC(=O)c1cc(F)c(F)cc1Cl)Nc1cc(F)ccc1N1CCC(C(=O)O)CC1,inactive,inactive,inactive,inactive,inactive,inactive,inactive,inactive,inactive,inactive,inactive,inactive,inactive,inactive,inactive,inactive,inactive,–,–
O=C1NC(=O)C(=O)C(=O)N1,inactive,inactive,inactive,inactive,inactive,inactive,inactive,inactive,inactive,inactive,inactive,inactive,inactive,inactive,inactive,inactive,inactive,inactive,–
O=C(O)COc1cc(Cl)c(Cl)cc1Cl,inactive,inactive,inactive,inactive,inactive,inactive,inactive,inactive,inactive,inactive,inactive,inactive,inactive,inactive,inactive,inactive,inactive,–,inactive
CCOP(=O)(O)C(N)=O,inactive,inactive,inactive,inactive,inactive,inactive,inactive,inactive,inactive,inactive,inactive,inactive,inactive,inactive,inactive,inactive,inactive,3.44 µM (active),inactive
CCC1CCC(=O)O1 (stereo not drawn),inactive,inactive,inactive,inactive,inactive,inactive,inactive,inactive,inactive,inactive,inactive,inactive,inactive,inactive,inactive,inactive,inactive,inactive,inactive
CCc1cnc(C2=NC(C)(C(C)C)C(=O)N2)c(C(=O)O)c1 (stereo not drawn),inactive,inactive,inactive,inactive,inactive,inactive,inactive,inactive,inactive,inactive,inactive,inactive,inactive,inactive,inactive,inactive,inactive,inactive,inactive
CCOP(=S)(OCC)Oc1ccc(S(C)=O)cc1 (stereo not drawn),inactive,inactive,inactive,inactive,inactive,inactive,inactive,inactive,inactive,inactive,inactive,inactive,inactive,inactive,inactive,inactive,–,inactive,–
C=CCN1C[C@H](C)N([C@H](c2ccc(C(=O)N(CC)CC)cc2)c2cccc(OC)c2)C[C@H]1C,inactive,inactive,inactive,inactive,inactive,inactive,inactive,inactive,inactive,inactive,inactive,inactive,inactive,inactive,inactive,inactive,inactive,inactive,inactive
CC(C)(C)CC(C)(C)c1ccc(O)cc1,inactive,29.8 µM (active) and 30.6 µM (active),61.1 µM (active),23.7 µM (active) and 17.2 µM (active),inactive,inactive,inactive,inactive,inactive,inactive,inactive,inactive,inactive,inactive,inactive,inactive,–,3.35 µM (active) and 1.72 µM (active),–
